Assay results taken from PubChem BioAssay AID588342 (National Center for Advancing Translational Sciences (NCATS), 2011).
Screen size: about 360,000 compounds; about 25,000 (6.9%) were called active. Another 9% or so got no clear call; they are omitted. The call rests on the fitted dose curve; in most records, active means well fitted inhibition curve with a large enough effect; inconclusive means small, poorly fitted or top-dose-only effect; inactive means flat fitted curve, though single readings scatter. The sample as a whole holds a higher share of actives than the screen did.

What follows are molecules tested against Luciferin 4-monooxygenase (Photinus pyralis) (UniProt P08659) (assay: qHTS profiling assay for firefly luciferase inhibitor/activator using purifed enzyme and Km concentrations of substrates (counterscreen for miR-21 project)). Conditions: purified FLuc, luminescence inhibition; series mostly up to 57.5 µM; activity change, negative = inhibition: at the top concentration.
Outline: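 Purified P. pyralis luciferase (10nM final) with 10uM D-luciferin and 10uM ATP (Km levels) in 50mM Tris acetate pH 7.5, 10mM Mg acetate, 0.01% Tween-20, 0.05% BSA; qHTS 6-point titration, ~60 µM downward; luminescence read.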
Further: nearly all actives have a fitted effect of over 55% in size.
Potency means the concentration at half of the fitted maximal effect.
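Wherever activity change, negative = inhibition is given: plate controls were vehicle for no effect and reference inhibitor for full effect.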

Sequence of Luciferin 4-monooxygenase (Photinus pyralis) (P08659 whole entry, looked up): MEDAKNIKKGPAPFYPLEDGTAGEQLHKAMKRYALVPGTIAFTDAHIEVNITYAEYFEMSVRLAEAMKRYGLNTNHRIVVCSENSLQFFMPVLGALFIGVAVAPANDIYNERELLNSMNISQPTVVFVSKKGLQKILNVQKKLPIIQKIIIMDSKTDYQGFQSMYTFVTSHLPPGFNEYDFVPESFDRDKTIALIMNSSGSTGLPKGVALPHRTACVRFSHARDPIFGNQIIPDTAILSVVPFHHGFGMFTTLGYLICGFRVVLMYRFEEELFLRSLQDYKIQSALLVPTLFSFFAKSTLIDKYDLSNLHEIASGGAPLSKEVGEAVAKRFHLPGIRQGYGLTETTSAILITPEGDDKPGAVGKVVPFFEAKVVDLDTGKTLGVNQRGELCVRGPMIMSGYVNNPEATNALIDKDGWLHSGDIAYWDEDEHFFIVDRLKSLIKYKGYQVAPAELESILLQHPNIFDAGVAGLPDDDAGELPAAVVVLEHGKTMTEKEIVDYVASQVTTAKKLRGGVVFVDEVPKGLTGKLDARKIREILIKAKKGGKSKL

| SMILES | activity change, negative = inhibition | Potency |
| --- | --- | --- |
| CC(=O)Nc1ccc(NC(=O)[C@@H](NC(=O)c2cccc(C)c2)C(C)C)cc1 | 0.122% (inactive) |  |
| O=C(NNC(=S)NC1CC2CCC1C2)c1ccc(Cl)cc1 (stereo not drawn) | -11.8% (inactive) |  |
| CCCCN(C(=O)C1=NN(c2cc(C)ccc2C)C(=O)CC1)c1c(N)n(CCC)c(=O)[nH]c1=O | -0.555% (inactive) |  |
| Cc1ccc(CNC(=O)c2cccc3c2C(=O)c2ccc(N4CCC(C)CC4)cc2S3(=O)=O)cc1 | -46.4% (inactive) |  |
| COc1ccccc1CNC(=O)CS(=O)(=O)c1cccc2nsnc12 | 3.65% (inactive) |  |
| Cn1c(=NC(=O)c2ccco2)sc2cccc(F)c21 |  | 3.38 µM (active) |
| CN1C(=O)/C(=C\c2cc(Br)cs2)c2ccccc21 |  | 4.26 µM (active) |
| C#CCOc1ccc(C2CC(=O)Nc3c2c(C)nn3-c2nc(C)cc(C)n2)cc1 (stereo not drawn) | -14% (inactive) |  |
| Cc1nn(C(C)C(=O)Nc2ccc(C(C)C)cc2)c(=O)c2c1sc1ccccc12 (stereo not drawn) | -10.5% (inactive) |  |
| Cc1ccc(OCC(=O)OCc2cc(=O)n3nc(C4CC4)sc3n2)cc1 | -5.96% (inactive) |  |
| COc1ccc(NC(=O)c2cc(-c3cc(OC)c(OC)c(OC)c3)nc3ccccc23)c(OC)c1 | -14.7% (inactive) |  |
| O=C(NC(=S)Nc1ccc(S(=O)(=O)N2CCOCC2)cc1)c1ccccc1[N+](=O)[O-] | 2.74% (inactive) |  |
| CN(C(=O)CN1C(=O)S/C(=C\c2ccccc2F)C1=O)C1CCS(=O)(=O)C1 (stereo not drawn) | -13.4% (inactive) |  |
| Cc1ccc(NC(=O)CCC(=O)N2CCC(c3ccccc3)=N2)cc1S(=O)(=O)N1CCCCC1 | 1.57% (inactive) |  |
| CCC1CCCCN1Cc1c(O)ccc2c(=O)c(Oc3ccccc3Cl)c(C(F)(F)F)oc12 (stereo not drawn) | 1.49% (inactive) |  |
| Nc1c(C(=O)NCc2ccccc2)sc2nc3c(cc12)C(=O)CCC3 | 2.35% (inactive) |  |
| Cc1cc([N+](=O)[O-])c(-c2ccc(/C=N/n3cnnc3)o2)cc1Cl | 0.263% (inactive) |  |
| Cc1[nH]c2ccccc2c1SCC(=O)Nc1nccs1 |  | 23.9 µM (active) |
| O=C(Nc1ccc(S(=O)(=O)N2CCC(c3nc4ccccc4s3)CC2)cc1)c1ccccc1F | 3.7% (inactive) |  |
| CC1CC(C)CN(CCCNC(=O)c2csc3c2CCCCC3)C1 (stereo not drawn) | 0.607% (inactive) |  |
| COc1cccc(N(CC(=O)NC2CCCC2)C(=O)CCCC(=O)Nc2ccccn2)c1 | 0.401% (inactive) |  |
| CCC(=O)N1c2ccc(S(=O)(=O)CCC(=O)N3CCN(c4ccccc4)CC3)cc2CC1C (stereo not drawn) | 0.169% (inactive) |  |

| SMILES | activity change, negative = inhibition | Potency |
| --- | --- | --- |
| CCCSc1ncc(Cl)c(C(=O)Nc2c(C(=O)Nc3ccccc3)oc3ccccc23)n1 | -1.02% (inactive) |  |
| COc1ccc(-c2cn3c(C)c(C(=O)Nc4cc(C)cc(C)c4)sc3n2)cc1 | -3.09% (inactive) |  |
| Clc1ccc(-c2cc(-c3ccccn3)on2)c(Cl)c1 |  | 0.0757 µM (active) |
| CCCOC(=O)C1=C(C)NC2=C(C(=O)C(C(=O)OC)C(C)C2)C1c1ccc(N(C)C)cc1 (stereo not drawn) | 0.124% (inactive) |  |
| CN(C(=O)COc1ncnc2c1cnn2-c1ccccc1)C1CCCCC1 | 4.1% (inactive) |  |
| Nc1ccc(S(=O)(=O)Nc2nccc(/C=C/c3ccc(Br)s3)n2)cc1 | -10.2% (inactive) |  |
| COc1cccc(NC(=O)C2CCN(c3cc(C)nc4c(-c5ccc(Cl)cc5)c(C)nn34)CC2)c1 | -6.24% (inactive) |  |
| COc1ccc(CCNC(=O)c2c3c(nc4ccccc24)C(=O)N(C2CCCCC2)C3)cc1OC | -2.5% (inactive) |  |
| CNC(=O)CN1C(=O)c2cccnc2Sc2ccccc21 | -6.05% (inactive) |  |
| Cc1cccc(C)c1Nc1nnc(SCC(=O)Nc2sccc2C#N)s1 | -3.48% (inactive) |  |
| COc1ccc(NC(=S)N2CCCC(CO)C2)c(OC)c1 (stereo not drawn) | -3.78% (inactive) |  |
| Cc1ccc(F)cc1NC(=O)c1ccc2c(c1)OCO2 | -3.24% (inactive) |  |
| COc1ccc(CNC(=O)/C(C#N)=C/c2cccc(OC)c2OC)cc1 | -12.6% (inactive) |  |
| CSc1ccc(/C=N/NC(=O)c2cccc(Cl)c2)cc1 |  | 5.36 µM (active) |
| COC(=O)c1ccc(Sc2ccc(F)cc2)c(N)c1 |  | 21.3 µM (active) |
| CCOC(=O)c1c(NC(=O)c2ccc(S(=O)(=O)N(CC)CC)cc2)sc2c1CCCCC2 | -3.1% (inactive) |  |
| COc1ccc(S(=O)(=O)Nc2ccccc2C(=O)N2CCCC2)cc1C | -1.28% (inactive) |  |
| CCc1cc2c(=O)c(-c3ccc(F)cc3)c(C(F)(F)F)oc2cc1OCC(=O)O | -16.5% (inactive) |  |
| Cn1c(=O)c2c(-c3cccc(Br)c3)c(C#N)c(N)nc2n(C)c1=O | -1.7% (inactive) |  |
| Cc1ccc(C(=O)CSc2nc(-c3ccccc3)nc3c2CCCC3)c(C)c1 | -6.25% (inactive) |  |
| CCOc1ccc(C(=O)Nc2cc(OC)ccc2OC)cc1 |  | 19 µM (active) |
| CCCOC(=O)Nc1ccccc1C(N)=O | 3.69% (inactive) |  |

| SMILES | activity change, negative = inhibition | Potency |
| --- | --- | --- |
| COc1ccc(S(=O)(=O)NCC(=O)NCc2cc(=O)n(C)c(=O)n2C)cc1F | 4.13% (inactive) |  |
| CSc1ccc(CCNC(=O)c2ccc3c(c2)nc2n3CCOC2)cc1 | -18.1% (inactive) |  |
| O=S(=O)(Nc1ccccc1)c1ccc(NS(=O)(=O)c2cccs2)cc1 | 0.235% (inactive) |  |
| CC1CN(C(=S)SCC(=O)c2ccccc2)CC(C)O1 (stereo not drawn) | -1.21% (inactive) |  |
| CN(C)CCn1c(=S)[nH]c2ccc(Cl)cc2c1=O | -0.113% (inactive) |  |
| Cc1n[nH]c(=O)n1-c1ccc(C(C)C)cc1 | -3.32% (inactive) |  |
| c1ccc(-n2ncc3c2ncn2c(C4CCCCC4)nnc32)cc1 | -19.9% (inactive) |  |
| CCc1nn(CCCC(=O)NCc2ccccc2OC)c(=O)c2cc3occc3n12 | 1.41% (inactive) |  |
| Cc1noc2ncnc(NCc3ccccc3Cl)c12 | -5.3% (inactive) |  |
| Oc1cccc2ccc(/C=C/c3ccc(Br)s3)nc12 |  | 6.75 µM (active) |
| Cc1cccc(OC(=O)c2sc3ncn(C)c(=O)c3c2C)c1 |  | 12 µM (active) |
| CN(c1ccc(C(=O)NCCC2=CCCCC2)cc1)S(C)(=O)=O |  | 9.53 µM (active) |
| CCc1nc(SCC(=O)NNC(=O)c2ccc(C)cc2)c2ccccc2n1 | -2.39% (inactive) |  |
| CC(C)Nc1nnc(SC(C)C(=O)N(C)C2CCCCC2)s1 (stereo not drawn) | 2.48% (inactive) |  |
| CCCCc1ccc(NC(=O)CN2C(=O)NC(Cc3ccccc3)C2=O)cc1 (stereo not drawn) | 1.04% (inactive) |  |
| Cc1ccc(Cl)cc1NC(=O)Cc1ccc(-n2c(C)nc3cccnc32)cc1 | -0.863% (inactive) |  |
| CCN(CC)CCn1c2c(c(SCC(=O)Nc3nc4ccccc4s3)nc1=O)CCCC2 | -1.18% (inactive) |  |
| CCOC(=O)c1sc(NC(=O)CSc2n[nH]c(CC)n2)nc1C | -0.887% (inactive) |  |
| COc1ccc(Nc2nc(=O)[nH]nc2C)cc1 | 10.5% (inactive) |  |
| CCN(CC)c1ccc(C(=O)N/N=C/c2ccc(N3CCOCC3)cc2)cc1 | -6.56% (inactive) |  |
| COc1cc(NS(=O)(=O)c2cccs2)cc(OC)c1 | -3.17% (inactive) |  |
| COc1ccc(C(=O)Nc2ccc(F)cc2F)cc1 |  | 10.7 µM (active) |

| SMILES | activity change, negative = inhibition | Potency |
| --- | --- | --- |
| COc1ccc(-n2c(SC)nc3sc4c(c3c2=O)CCN(C(C)=O)C4)cc1 | -0.891% (inactive) |  |
| O=C(c1noc2c1CCCC2)N1CCc2ccccc2C1 |  | 16.9 µM (active) |
| CC(=O)Nc1ccc(NC(=O)CCN2C(=O)C3CC=CCC3C2=O)cc1 (stereo not drawn) | 4.45% (inactive) |  |
| COc1ccc(/C(N)=N/OC(=O)Oc2ccccc2)cc1 | -11.7% (inactive) |  |
| COc1ccc(C2=CC(c3ccccc3Cl)n3nc(-c4ccc(Cl)cc4)nc3N2)cc1 (stereo not drawn) | -4.89% (inactive) |  |
| O=C(c1ccc(S(=O)(=O)N2CCOCC2)cc1)N1CCN(c2ccccc2)CC1 | 11.8% (inactive) |  |
| COc1ccccc1C(=O)Nn1c(-c2cccs2)nc2ccccc2c1=O | 0.184% (inactive) |  |
| O=C(Nc1cccc([N+](=O)[O-])c1)c1ccc2c(c1)OCO2 |  | 19 µM (active) |
| CCCCOC(=O)Nc1nnc(CC(=O)NCc2ccccc2)s1 | 0.516% (inactive) |  |
| COc1ccc(C(=O)/C=C/c2ccc(OC3CSC3)cc2)cc1 |  | 12 µM (active) |
| COc1ccc(OCc2ccc(-c3nc4ccccc4c(=O)n3N)o2)cc1 |  | 12 µM (active) |
| Cc1cc2oc(C(=O)N(Cc3ccc(Cl)cc3)Cc3ccco3)c(C)c2cc1Cl | -7.31% (inactive) |  |
| O=C(CN1CCCSc2ccccc21)N1CCN(S(=O)(=O)c2ccccc2)CC1 | 1.35% (inactive) |  |
| Cc1ccc(N(C(=O)Cc2cccs2)C(C(=O)NCC2CCCO2)c2ccncc2)cc1 (stereo not drawn) |  | 16.9 µM (active) |
| CCOc1ccccc1N(C)C(=O)c1cc2c(s1)-c1ccccc1OC2 | -17.2% (inactive) |  |
| CCOc1cc(/C=C(/C#N)c2ccc(Cl)cc2)cc(Cl)c1OCC(=O)O |  | 3.79 µM (active) |
| Cc1cccc(Cn2c(CN3CCC(C(=O)NCc4ccccc4Cl)CC3)cc3ccccc32)c1 | -0.0278% (inactive) |  |
| N=C1/C(=C/c2cccn2-c2cccc([N+](=O)[O-])c2)C(=O)N=C2SC=CN12 | 4.38% (inactive) |  |
| COc1ccc2oc(N)c(C=O)c(=O)c2c1 | -4.85% (inactive) |  |
| Cc1ccc(OCc2nc3ccccc3n2C)cc1 |  | 3.01 µM (active) |
| COc1ccc(-n2cnc3cc(NCc4ccco4)ccc32)cc1 |  | 7.57 µM (active) |
| COc1ccc(CCn2cc3c(c2-c2ccc(Br)cc2)c(=O)n(C)c(=O)n3C)cc1OC | -4.89% (inactive) |  |

| SMILES | activity change, negative = inhibition | Potency |
| --- | --- | --- |
| O=C(Cc1ccccc1)NNC(=O)C1CCN(c2ncccn2)CC1 | -1.06% (inactive) |  |
| CC(NC(=O)COC(=O)c1ccc2c(c1)OCO2)c1ccccc1 (stereo not drawn) | -5.33% (inactive) |  |
| COc1ccc(OC)c(/C=C/C(=O)c2ccc3c(c2)OCO3)c1 |  | 4.78 µM (active) |
| CCN(CC)CCNC(=O)Cn1ncc2c3ccccc3n(Cc3ccccc3C)c2c1=O | 1.71% (inactive) |  |
| COc1ccc(S(=O)(=O)NCc2cccn2Cc2cccc(C)c2)cc1Cl | -8.6% (inactive) |  |
| COc1ccc(C(=O)CCC(=O)Nc2cccnc2)c(OC)c1 | -7.14% (inactive) |  |
| CCOc1ccc(NS(=O)(=O)c2ccc(Cl)c(C(=O)N(C)Cc3cccnc3)c2)cc1 | 4.21% (inactive) |  |
| O=[N+]([O-])c1cc(-c2nc(-c3ccccc3)no2)ccc1NCc1ccco1 | -8.68% (inactive) |  |
| CCN(C(=O)CSc1ncn[nH]1)c1cccc2ccccc12 | 0.343% (inactive) |  |
| O=C(NCCCO)c1nn(-c2ccc(Cl)cc2)nc1CO | -18.3% (inactive) |  |
| COc1ccc(-n2nnnc2CNC(=O)c2ccc3ccccc3c2)cc1 | 2.8% (inactive) |  |
| COc1ccc(C(=O)NCc2ccc(C)cc2)cc1S(=O)(=O)N1CCCC1 | -0.328% (inactive) |  |
| CCC(Sc1nncn1C)C(=O)Nc1nnc(-c2ccc(Cl)cc2)s1 (stereo not drawn) |  | 15.1 µM (active) |
| CCc1ccc(-n2nnc(-c3nc(-c4ccccc4)no3)c2C)cc1 |  | 2.13 µM (active) |
| CCCCCCOc1ccc(OC(=O)c2cccnc2)cc1 | -18.5% (inactive) |  |
| Cc1ccc(C(=O)CSc2ccccc2C(=O)O)cc1 |  | 4.26 µM (active) |
| C/C(N)=C(/C#N)C(=O)COC(=O)c1cc(-c2ccc(C)cc2)nc2ccccc12 |  | 9.53 µM (active) |
| COc1ccc(-c2noc(C(C)NS(=O)(=O)c3ccc(NC(C)=O)cc3)n2)cc1 (stereo not drawn) | -1.43% (inactive) |  |
| OC(CNCCc1ccc(Cl)cc1Cl)COc1ccccc1 (stereo not drawn) | 5.25% (inactive) |  |
| COc1ccc(-c2cn3ccc(C)cc3n2)cc1 |  | 0.19 µM (active) |
